From PubChem BioAssay AID1159580 (chemical genetic matrix, 2015)
Where “and” joins values, the source holds several entries; their conditions need not be identical. Equal values may be shown once. About 2,000 (36%) of roughly 5,500 compounds were called active. About 18% were inconclusive and are not listed. Rule as the data show it: active = normalized growth mostly below about 0.91 (no sharp cut-off); inconclusive = no clear call, values can overlap the other calls; inactive = mostly above about 0.92. The list shows a part of the results.

Experiment: chemical genetic growth profiling, strain panel (AID 1159580);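 also: tested at 20 µM; growth read once vehicle control cultures reached saturation at 30 °C; 1 = growth at the plate median or of vehicle wells; lower values mean less growth of the strain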
Conditions: S. cerevisiae deletion strains, growth OD

Measured: normalized growth

COc1ccc2c(c1)[nH]c1c(C)nccc12
inactive: locus YAL013W, strain DEP1, stronger effect = lower value 1.02 | locus YAL021C, strain ccr4, stronger effect = lower value 0.978 | locus YAL026C, strain drs2, stronger effect = lower value 1 | locus YAL030W, strain snc1, stronger effect = lower value 1 | locus YBL061C, strain skt5, stronger effect = lower value 0.993 | locus YBR009C, strain hhf1, stronger effect = lower value 0.992 | locus YBR021W, strain FUR4, stronger effect = lower value 1.03 | locus YBR023C, strain chs3, stronger effect = lower value 1 | locus YBR171W, strain sec66, stronger effect = lower value 0.987 | locus YBR229C, strain ROT2, stronger effect = lower value 1.02 | locus YBR231C, strain swc5, stronger effect = lower value 0.994 | locus YBR279W, strain paf1, stronger effect = lower value 0.991 | locus YCL011C, strain gbp2, stronger effect = lower value 1.01 | locus YCL016C, strain dcc1, stronger effect = lower value 1 | locus YCL029C, strain bik1, stronger effect = lower value 0.968 | locus YCL061C, strain MRC1, stronger effect = lower value 0.994 | locus YCL069W, strain vba3, stronger effect = lower value 0.995 | locus YCR088W, strain abp1, stronger effect = lower value 1 | locus YDL005C, strain med2, stronger effect = lower value 0.994 | locus YDL035C, strain GPR1, stronger effect = lower value 0.998 | locus YDL040C, strain nat1, stronger effect = lower value 0.995 | locus YDL074C, strain BRE1, stronger effect = lower value 1.03 | locus YDL101C, strain DUN1, stronger effect = lower value 1.01 | locus YDL134C, strain PPH21, stronger effect = lower value 1.02 | locus YDL185W, strain tfp1, stronger effect = lower value 0.968 | locus YDL192W, strain arf1, stronger effect = lower value 0.979 | locus YDR001C, strain nth1, stronger effect = lower value 0.991 | locus YDR069C, strain doa4, stronger effect = lower value 0.997 | locus YDR101C, strain arx1, stronger effect = lower value 0.987 | locus YDR137W, strain rgp1, stronger effect = lower value 1.01 | locus YDR150W, strain NUM1, stronger effect = lower value 0.978 | locus YDR159W, strain sac3, stronger effect = lower value 1.01 | locus YDR162C, strain NBP2, stronger effect = lower value 1.02 | locus YDR195W, strain ref2 1.01 | locus YDR297W, strain sur2, stronger effect = lower value 0.999 | locus YDR318W, strain mcm21, stronger effect = lower value 0.986 | locus YDR334W, strain swr1, stronger effect = lower value 0.991 | locus YDR335W, strain msn5, stronger effect = lower value 0.994 | locus YDR388W, stronger effect = lower value 0.98 | locus YDR392W, strain spt3, stronger effect = lower value 0.991 | locus YDR502C, strain sam2, stronger effect = lower value 0.995 | locus YEL003W, strain gim4, stronger effect = lower value 0.988 | locus YEL037C, strain rad23, stronger effect = lower value 0.991 | locus YEL061C, strain CIN8 (second series), stronger effect = lower value 0.99 | locus YEL061C, strain CIN8, stronger effect = lower value 1.01 | locus YER015W, strain faa2, stronger effect = lower value 0.988 | locus YER016W, strain bim1, stronger effect = lower value 0.997 | locus YER110C, stronger effect = lower value 0.969 | locus YER111C, strain swi4, stronger effect = lower value 0.998 | locus YER155C, strain BEM2 (second series), stronger effect = lower value 0.95 | locus YER155C, strain BEM2, stronger effect = lower value 1.01 | locus YER167W, strain BCK2, stronger effect = lower value 1 | locus YFR010W, strain ubp6, stronger effect = lower value 0.982 | locus YGL078C, strain dbp3, stronger effect = lower value 0.972 | locus YGL086W, strain mad1, stronger effect = lower value 0.981 | locus YGL167C, strain pmr1, stronger effect = lower value 0.991 | locus YGL173C, strain kem1, stronger effect = lower value 0.999 | locus YGL227W, strain vid30, stronger effect = lower value 0.984 | locus YGL240W, strain doc1, stronger effect = lower value 0.989 | locus YGL248W, strain PDE1, stronger effect = lower value 1.02 | locus YGL253W, strain hxk2, stronger effect = lower value 0.995 | locus YGR078C, strain PAC10, stronger effect = lower value 1.03 | locus YGR135W, strain pre9, stronger effect = lower value 0.981 | locus YGR229C, strain SMI1, stronger effect = lower value 1.07 | locus YGR252W, strain gcn5, stronger effect = lower value 0.931 | locus YHR013C, strain ard1, stronger effect = lower value 1.01 | locus YHR027C, strain rpn1, stronger effect = lower value 0.991 | locus YHR030C, strain SLT2, stronger effect = lower value 1.01 and 1.02 | locus YHR079C, strain IRE1 (second series), stronger effect = lower value 0.988 | locus YHR079C, strain IRE1, stronger effect = lower value 1.03 | locus YHR094C, strain hxt1, stronger effect = lower value 0.963 | locus YHR129C, strain ARP1, stronger effect = lower value 1.01 | locus YHR142W, strain chs7, stronger effect = lower value 1.01 | locus YHR200W, strain rpn10, stronger effect = lower value 0.97 | locus YIL066C, strain RNR3, stronger effect = lower value 1.02 | locus YIL073C, strain SPO22, stronger effect = lower value 0.887 | locus YIL125W, strain kgd1, stronger effect = lower value 0.986 | locus YIR030C, strain dcg1, stronger effect = lower value 0.994 | locus YJL092W, strain hpr5, stronger effect = lower value 0.996 | locus YJL095W, strain BCK1 (second series), stronger effect = lower value 1 | locus YJL095W, strain BCK1, stronger effect = lower value 1.07 and 1.01 | locus YJL115W, strain asf1, stronger effect = lower value 0.979 | locus YJL129C, strain trk1, stronger effect = lower value 0.987 | locus YJL134W, strain LCB3, stronger effect = lower value 1.01 | locus YJL154C, strain vps35, stronger effect = lower value 1 | locus YJL164C, strain tpk1, stronger effect = lower value 0.997 | locus YJL166W, strain qcr8, stronger effect = lower value 0.991 | locus YJL168C, strain set2, stronger effect = lower value 0.996 | locus YJL187C, strain SWE1 (second series), stronger effect = lower value 1.01 | locus YJR043C, strain POL32, stronger effect = lower value 0.989 | locus YJR066W, strain TOR1, stronger effect = lower value 0.972
